Assay results from PubChem BioAssay (Tox21).
Results filed as inconclusive are left out. Active and inactive are the calls of the source. The call rests on the fitted dose curve.

What was measured:
[1] = biological target: Acetylcholinesterase (Homo sapiens) (UniProt P22303); assay: Acetylcholinesterase (AChE) small molecule antagonists: colormetric cell-based qHTS assay (AID 1347395); conditions: SH-SY5Y cells AChE activity, colorimetric (Ellman); series mostly up to 115 µM; further: nearly all actives have a fitted effect of over 30% in size
Chain of Acetylcholinesterase (Homo sapiens) (P22303 whole entry, looked up): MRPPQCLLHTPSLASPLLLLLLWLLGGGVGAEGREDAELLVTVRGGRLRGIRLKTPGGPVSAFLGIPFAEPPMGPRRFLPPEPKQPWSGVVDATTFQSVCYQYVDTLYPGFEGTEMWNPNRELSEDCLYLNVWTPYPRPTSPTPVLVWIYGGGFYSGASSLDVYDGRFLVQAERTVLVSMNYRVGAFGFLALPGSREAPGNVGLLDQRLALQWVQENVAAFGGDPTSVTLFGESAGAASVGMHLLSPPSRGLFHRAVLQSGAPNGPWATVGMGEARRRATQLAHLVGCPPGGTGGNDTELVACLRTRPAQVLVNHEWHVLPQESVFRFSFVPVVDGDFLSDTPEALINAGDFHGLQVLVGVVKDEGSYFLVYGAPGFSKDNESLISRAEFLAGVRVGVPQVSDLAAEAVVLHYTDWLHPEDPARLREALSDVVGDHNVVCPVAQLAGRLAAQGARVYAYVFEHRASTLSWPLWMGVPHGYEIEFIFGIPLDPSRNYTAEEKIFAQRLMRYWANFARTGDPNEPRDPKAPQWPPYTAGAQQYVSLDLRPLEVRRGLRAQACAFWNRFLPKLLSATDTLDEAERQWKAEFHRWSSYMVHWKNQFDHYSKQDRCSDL
In short: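 Homogeneous whole-cell format. SH-SY5Y cells seeded overnight, dosed with compound (30 min, 37 C, 5% CO2), then given DTNB/acetylthiocholine cocktail for 90 min at 37 C; colorimetric signal.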

[2] = biological target: Acetylcholinesterase (Homo sapiens) (UniProt P22303); assay: Acetylcholinesterase (AChE) small molecule antagonists: enzyme-based qHTS assay (AID 1347397); conditions: Potency: AChE enzyme activity inhibition; outcome: AChE enzyme activity inhibition; series mostly up to 115 µM; further: nearly all actives have a fitted effect of over 55% in size
In short: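 Compound or DMSO vehicle was pin-transferred onto recombinant human AChE (50 mU/mL as dispensed) and left 30 min at room temperature. Acetylthiocholine with DTNB then started the reaction, read colorimetrically 10 min later.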

[3] = biological target: Acetylcholinesterase (Homo sapiens) (UniProt P22303); assay: Acetylcholinesterase (AChE) small molecule antagonists: fluorescence cell-based qHTS assay (AID 1347398); conditions: SH-SY5Y cells; Potency: AChE activity; outcome: AChE activity; series mostly up to 115 µM; further: nearly all actives have a fitted effect of over 50% in size
In short: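 Using neuroblastoma SH-SY5Y cells as the enzyme source, test chemicals are preincubated 30 min at 37 C; AChE-driven acetylthiocholine cleavage is then quantified by thiocholine-dependent Thiolite Green fluorescence after 40 min at room temperature.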

[4] = biological target: Acetylcholinesterase (Homo sapiens) (UniProt P22303); assay: Acetylcholinesterase (AChE) small molecule antagonists: enzyme-based qHTS assay with human liver microsomes (AID 1347399); conditions: Potency: qHTS inhibition; outcome: qHTS inhibition; series mostly up to 115 µM; further: nearly all actives have a fitted effect of over 60% in size
In short: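 Recombinant human AChE (50 mU/mL in the enzyme mix) and human liver microsomes (0.25 mg/mL final) were preincubated with compound and NADPH (0.25 mg/mL final) for 30 min at 37 C. Acetylthiocholine/DTNB was then added; thiocholine was read colorimetrically after 10 min at room temperature.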

Measured: Potency

C=CC(C)C#N (configuration not stated)
inactive: all assays above

O=c1[nH]ncc2ccccc12
inactive: all assays above

CC1c2ccccc2CN1NC(=O)c1ccc(Cl)c(S(N)(=O)=O)c1 (configuration not stated)
inactive: all assays above

CCOC(=O)COc1cc(-n2ncc(C(F)(F)F)c(C)c2=O)c(F)cc1Cl
inactive: all assays above

CCCCOc1ccc(OCCCN2CCOCC2)cc1
inactive: all assays above

CCOc1ccccc1N
inactive: all assays above

Nc1nc(=O)n([C@@H]2O[C@H](CO)[C@@H](O)[C@@H]2F)cc1I
inactive: all assays above

CC(C)Nc1ccc(NC(C)C)c2c1C(=O)c1ccccc1C2=O
inactive: all assays above

Nc1ccc(F)cc1
inactive: all assays above

COC(=O)/C=C/C(C)=C\C=C\C(C)=C\C=C\C=C(C)\C=C\C=C(C)\C=C\C(=O)O
inactive: all assays above

C=CC1CO1 (configuration not stated)
inactive: all assays above

CC(=O)C(C)=O
inactive: all assays above

O=C(O)c1cccc(C(=O)O)c1C(=O)O
inactive: all assays above

CCCCC1CCCCC(=O)O1 (configuration not stated)
inactive: all assays above

CCCC(=O)OCC
inactive: all assays above

COC(=O)c1ccccc1Cl
inactive: all assays above

O=C1NC(=O)c2cc([N+](=O)[O-])ccc21
inactive: all assays above

N#CCCOCCOCCC#N
inactive: all assays above
